These results are taken from PubChem BioAssay (EPA / NIEHS).

Structures are written as SMILES. Calls of active or inactive are those of the source. The calls were made as follows: active = hit-call score of the fitted dose curve at least 0.9, where 1 is the maximum; inactive = score below 0.9.

Broadly, the AC50 is the midpoint of the concentration-response curve, whichever way the signal moves.

Common to all, as to conditions: mRNA level, 48 h; actives raise or lower the signal
Read-out in experiment [1]: Paternally Expressed 10 (PEG10), PEG10 (gene 23089)
The experiment in a line: LTEA_HepaRG_PEG10: Life Technologies and Expression Analysis (LTEA) Assay for Paternally Expressed 10 (PEG10) using HepaRG (AID 2283520).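 As to AC50: differentiated HepaRG human liver cells in serum-free induction medium with 0.5% DMSO; PEG10 transcript by qRT-PCR normalised to ACTB GAPDH and POLR2A.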 The essentials:
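Human HepaRG cultures are dosed for 48 h across an eight-point half-log series starting at 100 uM, with 0.5% DMSO as vehicle and baseline. Gain or loss of PEG10 transcript is measured by qRT-PCR and fitted in both directions.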

Read-out in experiment [2]: Nuclear factor NF-kappa-B p105 subunit (Homo sapiens) (UniProt P19838)
Briefly: LTEA_HepaRG_NFKB1: Life Technologies and Expression Analysis (LTEA) Assay for Nuclear Factor Kappa B Subunit 1 (NFKB1) using HepaRG (AID 2283521).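 As to outcome: differentiated human HepaRG liver cells in serum-free induction medium; TaqMan qRT-PCR transcript normalised to ACTB GAPDH and POLR2A housekeeping genes.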 The essentials: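 HepaRG, 48 h exposure; 8-pt half-log series from 100 uM in 0.5% DMSO; duplicates. Readout: NFKB1 mRNA by qRT-PCR (Fluidigm arrays), housekeeping-normalized. Gain/loss fit vs DMSO baseline.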

Read-out in experiment [3]: Protein phosphatase 2A (PPP2R4), PTPA (gene 5524)
The experiment in a line: LTEA_HepaRG_PPP2R4: Life Technologies and Expression Analysis (LTEA) Assay for Protein phosphatase 2A (PPP2R4) using HepaRG (AID 2283522). The essentials:
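Cells were plated, cultured 48 h, switched to serum-free induction medium, then dosed for 48 h (8 points, max 100 uM, 0.5% DMSO). RNA was isolated and PPP2R4 expression measured by TaqMan qRT-PCR.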

Read-out in experiment [4]: Phosphatase and tensin (PTEN), PTEN (gene 5728)
The experiment in a line: LTEA_HepaRG_PTEN: Life Technologies and Expression Analysis (LTEA) Assay for Phosphatase and tensin (PTEN) using HepaRG (AID 2283523). The essentials: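 HepaRG, 48 h exposure, 8-pt half-log series from 100 uM top, 0.5% DMSO vehicle, duplicates. Readout: Fluidigm qRT-PCR of PTEN transcript; housekeeping normalization (ACTB, GAPDH, POLR2A). Gain or loss fitted relative to DMSO baseline.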

Read-out in experiment [5]: solute carrier (SLC22A1), SLC22A1 (gene 6580)
The experiment in a line: LTEA_HepaRG_SLC22A1: Life Technologies and Expression Analysis (LTEA) Assay for solute carrier (SLC22A1) using HepaRG (AID 2283524).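 As to AC50: differentiated human HepaRG liver cells in serum-free induction medium.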 The essentials: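 qRT-PCR readout (TaqMan, Fluidigm arrays) of SLC22A1 transcript, normalized to three housekeeping genes; bidirectional curve fit relative to 0.5% DMSO vehicle. Differentiated human HepaRG cells, 48 h chemical exposure, top concentration 100 uM, half-log steps, eight points.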

Read-out in experiment [6]: Pyruvate Dehydrogenase Kinase 4 (PDK4), PDK4 (gene 5166)
The experiment in a line: LTEA_HepaRG_PDK4: Life Technologies and Expression Analysis (LTEA) Assay for Pyruvate Dehydrogenase Kinase 4 (PDK4) using HepaRG (AID 2283525). The essentials: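 HepaRG (human liver line), 48 h chemical exposure, 8-pt half-log CRC top 100 uM, 0.5% DMSO vehicle, duplicates. Readout: TaqMan qRT-PCR of PDK4 mRNA, housekeeping-normalized; gain/loss fit relative to DMSO baseline.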

Read-out in experiment [7]: NAD(P)H dehydrogenase [quinone] 1 (NQO1), NQO1 (gene 1728)
Briefly: LTEA_HepaRG_NQO1: Life Technologies and Expression Analysis (LTEA) Assay for NAD(P)H dehydrogenase [quinone] 1 (NQO1) using HepaRG (AID 2283526). The essentials: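 Transcript induction or suppression is quantified by qRT-PCR in human HepaRG liver cells dosed for 48 hours. Eight half-log concentrations topping at 100 uM are used, with 0.5% DMSO as vehicle and baseline.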

Read-out in experiment [8]: Nuclear factor erythroid 2-related factor 2 (Homo sapiens) (UniProt Q16236)
Briefly: LTEA_HepaRG_NFE2L2: Life Technologies and Expression Analysis (LTEA) Assay for Nuclear factor erythroid 2-related factor 2 (NFE2L2) Transcription Factor using HepaRG (AID 2283527).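 As to outcome: TaqMan qRT-PCR transcript level normalised to ACTB GAPDH and POLR2A housekeeping genes.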 The essentials:
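HepaRG, 48 h dosing, 8-pt half-log series from 100 uM in 0.5% DMSO, duplicates. Read-out: NFE2L2 mRNA by qRT-PCR (ACTB/GAPDH/POLR2A normalization). Bidirectional curve fit vs DMSO baseline.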

Read-out in experiment [9]: succinate dehydrogenase complex iron sulfur subunit B (SDHB), SDHB (gene 6390)
The experiment in a line: LTEA_HepaRG_SDHB: Life Technologies and Expression Analysis (LTEA) Assay for succinate dehydrogenase complex iron sulfur subunit B (SDHB) using HepaRG (AID 2283528). The essentials: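 Readout is SDHB transcript level by qRT-PCR, normalised to three housekeeping genes and fitted bidirectionally against 0.5% DMSO vehicle. Human HepaRG cells were treated for 48 h at up to 100 uM.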

Read-out in experiment [10]: Signal transducer and activator of transcription 3 (Homo sapiens) (UniProt P40763)
The experiment in a line: LTEA_HepaRG_STAT3: Life Technologies and Expression Analysis (LTEA) Assay for Signal transducer and activator of transcription (STAT3) using HepaRG (AID 2283529). The essentials:
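HepaRG, 48 h exposure, 8-pt half-log series (top 100 uM), 0.5% DMSO vehicle, duplicates. Readout: STAT3 transcript by Fluidigm qRT-PCR, housekeeping-normalized; bidirectional fit vs DMSO baseline.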

Read-out in experiment [11]: solute carrier (SLCO1B1), SLCO1B1 (gene 10599)
Briefly: LTEA_HepaRG_SLCO1B1: Life Technologies and Expression Analysis (LTEA) Assay for solute carrier (SLCO1B1) using HepaRG (AID 2283530). The essentials:
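HepaRG, serum-free induction medium, 48 h dosing, 8-pt half-log from 100 uM, 0.5% DMSO vehicle, duplicates. Readout: SLCO1B1 mRNA, qRT-PCR, ACTB/GAPDH/POLR2A normalization; up or down fit vs DMSO.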

Read-out in experiment [12]: sulfotransferase 2A1 (SULT2A1), SULT2A1 (gene 6822)
Briefly: LTEA_HepaRG_SULT2A1: Life Technologies and Expression Analysis (LTEA) Assay for sulfotransferase 2A1 (SULT2A1) using HepaRG (AID 2283531). The essentials: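 Transcript levels of SULT2A1, quantified by qRT-PCR and normalized to three housekeeping genes, serve as the readout. Human HepaRG cultures receive test chemicals for 48 h at up to 100 uM in half-log steps, with 0.5% DMSO vehicle.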

Read-out in experiment [13]: Transforming Growth Factor (TGFA), TGFA (gene 7039)
Briefly: LTEA_HepaRG_TGFA: Life Technologies and Expression Analysis (LTEA) Assay for Transforming Growth Factor (TGFA) using HepaRG (AID 2283532). The essentials:
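qRT-PCR read-out of TGFA transcript, normalized to three housekeeping genes, fitted bidirectionally against 0.5% DMSO baseline. Human HepaRG cultures received chemicals for 48 h at eight half-log concentrations, top 100 uM.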

Read-out in experiment [14]: Transforming Growth Factor (TGFB1), TGFB1 (gene 7040)
Briefly: LTEA_HepaRG_TGFB1: Life Technologies and Expression Analysis (LTEA) Assay for Transforming Growth Factor (TGFB1) Transporter using HepaRG (AID 2283533). The essentials:
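HepaRG, 48 h post-plating, switched to serum-free induction medium; chemicals 100 uM top, half-log, 8 pts, 0.5% DMSO, dup; 48 h exposure; RNA → Fluidigm TaqMan qRT-PCR; norm ACTB/GAPDH/POLR2A; bidirectional fit vs DMSO.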

Read-out in another experiment: TIMP1, TIMP1 (gene 7076)
Briefly: LTEA_HepaRG_TIMP1: Life Technologies and Expression Analysis (LTEA) Assay for TIMP1 using HepaRG (AID 2283534). The essentials:
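Readout is TIMP1 mRNA level measured by qRT-PCR and normalized to three housekeeping genes. Human HepaRG cells were treated for 48 h in duplicate at eight concentrations up to 100 uM (0.5% DMSO); gain or loss fitted against DMSO.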

Read-out in experiment [15]: Tumor necrosis factor receptor 1 (TNFRSF1A), TNFRSF1A (gene 7132)
Briefly: LTEA_HepaRG_TNFRSF1A: Life Technologies and Expression Analysis (LTEA) Assay for Tumor necrosis factor receptor 1 (TNFRSF1A) using HepaRG (AID 2283535). The essentials: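 Read-out is TNFRSF1A transcript level by TaqMan qRT-PCR, normalized to three housekeeping genes, scored as gain or loss of signal versus 0.5% DMSO. Human HepaRG cells received test chemicals for 48 h at up to 100 uM (half-log series).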

Read-out in experiment [16]: Thyroid Hormone Responsive (THRSP), THRSP (gene 7069)
Briefly: LTEA_HepaRG_THRSP: Life Technologies and Expression Analysis (LTEA) Assay for Thyroid Hormone Responsive (THRSP) using HepaRG (AID 2283536). The essentials:
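qRT-PCR read-out (Fluidigm TaqMan), housekeeping-normalized (ACTB/GAPDH/POLR2A). HepaRG, 48 h chemical exposure, 8-pt half-log series from 100 uM in 0.5% DMSO, duplicates. Bidirectional curve fit vs 0.5% DMSO baseline.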

Read-out in experiment [17]: Cellular tumor antigen p53 (Homo sapiens) (UniProt P04637)
The experiment in a line: LTEA_HepaRG_TP53: Life Technologies and Expression Analysis (LTEA) Assay for Tumor Protein P53 (TP53) using HepaRG (AID 2283537). The essentials:
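Read-out is TP53 transcript level by microfluidic qRT-PCR, normalised to three housekeeping genes and fitted bidirectionally against DMSO. Human HepaRG cells received compounds for 48 h, highest concentration 100 uM.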

Read-out in experiment [18]: UDP glucuronosyltransferase (UGT1A1), UGT1A1 (gene 54658)
Briefly: LTEA_HepaRG_UGT1A1: Life Technologies and Expression Analysis (LTEA) Assay for UDP glucuronosyltransferase (UGT1A1) using HepaRG (AID 2283538). The essentials:
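Cells are plated, cultured 48 h, switched to serum-free induction medium, then dosed 48 h at eight concentrations (max 100 uM, 0.5% DMSO). RNA is isolated and UGT1A1 expression measured by qRT-PCR; changes versus DMSO are fitted in both directions.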

Read-out in experiment [19]: UDP glucuronosyltransferase (UGT1A6), UGT1A6 (gene 54578)
Briefly: LTEA_HepaRG_UGT1A6: Life Technologies and Expression Analysis (LTEA) Assay for UDP glucuronosyltransferase (UGT1A6) using HepaRG (AID 2283539). The essentials:
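HepaRG, 48 h post-plating switch to serum-free induction medium; chemical 48 h, 100 uM top, half-log x8, duplicate, 0.5% DMSO. Phenobarbital 1mM induction control. UGT1A6 mRNA by TaqMan qRT-PCR; gain/loss fit vs DMSO.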

Nuclear factor erythroid 2-related factor 2 (Homo sapiens), sequence (Q16236 whole entry, looked up): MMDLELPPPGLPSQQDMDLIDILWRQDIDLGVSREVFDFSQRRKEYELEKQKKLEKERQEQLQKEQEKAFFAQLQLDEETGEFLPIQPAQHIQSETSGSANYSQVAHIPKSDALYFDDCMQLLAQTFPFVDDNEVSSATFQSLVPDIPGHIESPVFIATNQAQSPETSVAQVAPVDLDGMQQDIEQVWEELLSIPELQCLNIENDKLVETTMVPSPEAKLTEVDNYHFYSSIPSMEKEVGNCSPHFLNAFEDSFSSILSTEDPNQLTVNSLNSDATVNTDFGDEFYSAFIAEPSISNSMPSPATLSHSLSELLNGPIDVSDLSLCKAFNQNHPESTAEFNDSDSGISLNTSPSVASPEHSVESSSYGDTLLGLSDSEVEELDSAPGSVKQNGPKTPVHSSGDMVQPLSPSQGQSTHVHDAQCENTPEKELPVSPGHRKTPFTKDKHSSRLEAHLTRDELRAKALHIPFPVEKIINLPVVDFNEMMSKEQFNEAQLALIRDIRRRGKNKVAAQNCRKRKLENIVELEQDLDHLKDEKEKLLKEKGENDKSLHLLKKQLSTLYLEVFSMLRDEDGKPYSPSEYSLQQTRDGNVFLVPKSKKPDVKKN
Cellular tumor antigen p53 (Homo sapiens), sequence (P04637 whole entry, looked up): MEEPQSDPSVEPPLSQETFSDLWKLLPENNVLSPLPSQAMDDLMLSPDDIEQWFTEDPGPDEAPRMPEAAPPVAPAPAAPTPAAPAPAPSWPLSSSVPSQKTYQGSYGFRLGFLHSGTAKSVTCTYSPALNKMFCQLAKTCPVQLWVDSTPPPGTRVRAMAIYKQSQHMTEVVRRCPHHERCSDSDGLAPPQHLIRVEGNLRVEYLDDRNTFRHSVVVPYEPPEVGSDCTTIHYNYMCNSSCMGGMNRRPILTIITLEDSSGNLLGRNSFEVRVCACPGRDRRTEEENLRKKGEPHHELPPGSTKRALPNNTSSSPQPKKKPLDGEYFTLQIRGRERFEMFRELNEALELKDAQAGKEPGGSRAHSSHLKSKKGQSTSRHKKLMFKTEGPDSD
Nuclear factor NF-kappa-B p105 subunit (Homo sapiens), sequence (P19838 whole entry, looked up): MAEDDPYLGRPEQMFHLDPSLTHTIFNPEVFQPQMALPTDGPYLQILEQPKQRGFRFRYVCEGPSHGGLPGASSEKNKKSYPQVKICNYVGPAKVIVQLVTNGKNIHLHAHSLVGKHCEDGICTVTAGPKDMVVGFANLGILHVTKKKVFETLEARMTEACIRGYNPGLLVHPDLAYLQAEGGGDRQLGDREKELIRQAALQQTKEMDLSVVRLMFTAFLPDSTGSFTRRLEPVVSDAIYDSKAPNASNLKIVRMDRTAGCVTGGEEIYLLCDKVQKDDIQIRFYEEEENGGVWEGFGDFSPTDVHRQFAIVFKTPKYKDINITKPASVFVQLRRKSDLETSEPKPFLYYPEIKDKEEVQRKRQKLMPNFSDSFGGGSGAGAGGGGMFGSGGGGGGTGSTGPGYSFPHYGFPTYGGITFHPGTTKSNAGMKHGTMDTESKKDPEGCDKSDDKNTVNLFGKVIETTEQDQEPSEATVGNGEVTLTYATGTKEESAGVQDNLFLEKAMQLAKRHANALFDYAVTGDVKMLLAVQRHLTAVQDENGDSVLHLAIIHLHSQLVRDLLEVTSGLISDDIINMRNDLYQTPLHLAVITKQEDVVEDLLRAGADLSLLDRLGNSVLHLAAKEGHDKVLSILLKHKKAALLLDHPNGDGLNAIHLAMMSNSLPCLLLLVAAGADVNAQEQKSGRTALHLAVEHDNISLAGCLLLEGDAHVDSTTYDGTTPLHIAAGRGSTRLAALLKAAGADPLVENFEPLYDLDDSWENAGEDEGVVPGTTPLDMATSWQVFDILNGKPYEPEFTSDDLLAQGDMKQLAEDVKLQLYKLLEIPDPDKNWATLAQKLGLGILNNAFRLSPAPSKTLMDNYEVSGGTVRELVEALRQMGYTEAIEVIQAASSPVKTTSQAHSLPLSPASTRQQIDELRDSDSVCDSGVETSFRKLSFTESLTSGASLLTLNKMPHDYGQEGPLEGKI
Signal transducer and activator of transcription 3 (Homo sapiens), sequence (P40763 whole entry, looked up): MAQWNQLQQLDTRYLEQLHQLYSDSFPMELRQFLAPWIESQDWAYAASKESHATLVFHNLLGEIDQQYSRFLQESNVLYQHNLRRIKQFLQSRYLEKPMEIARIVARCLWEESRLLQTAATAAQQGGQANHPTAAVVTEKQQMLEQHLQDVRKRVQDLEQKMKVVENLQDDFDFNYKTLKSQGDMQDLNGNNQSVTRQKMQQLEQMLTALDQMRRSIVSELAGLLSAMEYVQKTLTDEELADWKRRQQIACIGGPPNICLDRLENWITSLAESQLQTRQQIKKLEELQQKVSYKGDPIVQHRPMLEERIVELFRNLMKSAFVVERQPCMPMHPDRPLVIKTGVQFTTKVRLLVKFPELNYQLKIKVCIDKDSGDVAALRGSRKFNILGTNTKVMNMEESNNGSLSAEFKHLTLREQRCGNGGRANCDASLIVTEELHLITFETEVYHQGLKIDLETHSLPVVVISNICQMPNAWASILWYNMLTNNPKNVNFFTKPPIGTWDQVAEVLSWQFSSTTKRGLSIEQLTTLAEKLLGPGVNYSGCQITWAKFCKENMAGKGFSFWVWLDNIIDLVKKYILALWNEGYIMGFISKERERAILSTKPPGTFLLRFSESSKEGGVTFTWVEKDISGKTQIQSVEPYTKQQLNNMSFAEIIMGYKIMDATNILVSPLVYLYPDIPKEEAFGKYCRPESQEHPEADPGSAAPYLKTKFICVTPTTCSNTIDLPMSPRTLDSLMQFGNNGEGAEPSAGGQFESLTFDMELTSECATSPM

`COCC(C)OCC(C)OCC(C)O` (configuration not stated): the compound was called inactive in experiment [1], in [2], in experiment [3], in experiment [4], in experiment [5] and in [6]. The compound was called inactive in [7], in experiment [8], in experiment [9], in experiment [10], in [11] and in experiment [12]. Also, the outcome in experiment [13] was “inactive”; in [14] it was “inactive”; in the experiment with TIMP1, TIMP1 (gene 7076), “inactive”; in experiment [15], “inactive”; in experiment [16] it was “inactive”; in [17], “inactive”. Besides, the result in experiment [18] and in [19] was inactive.

Consider `NCc1cccc(C2CCN(C(=O)c3ccc(C#Cc4ccccc4F)o3)CC2)c1`, for which the AC50 in experiment [1] was 24.7 µM (active); in experiment [5], 92.6 µM (active); in experiment [6], 64.9 µM (active); in [11], 88.5 µM (active); in experiment [12] it was 92.9 µM (active); in the experiment with TIMP1, TIMP1 (gene 7076), 85.9 µM (active). The half-maximal activity concentration (AC50) in [15] was 91.9 µM (active); in experiment [16], 83.9 µM (active); in experiment [18], 86.3 µM (active); in experiment [19], 93.1 µM (active). Moreover, the compound was called inactive in experiment [2], in [3], in experiment [4], in experiment [7], in experiment [8] and in [9]. Moreover, the result in experiment [13], in experiment [14] and in experiment [17] was inactive.

For `O=C(O)Cc1cc(I)c(Oc2ccc(O)c(I)c2)c(I)c1`, the AC50 in [1] was 0.558 µM (active); in experiment [2] it was 71.8 µM (active); in experiment [5], 78.8 µM (active); in experiment [6], 0.00367 µM (active); in experiment [8], 85.6 µM (active); in experiment [11], 82.7 µM (active). Also, the AC50 in experiment [12] is 79.5 µM (active); in experiment [13], 85.3 µM (active); in experiment [14] it was 79.5 µM (active); in experiment [16], 81.7 µM (active); in experiment [17], 79.6 µM (active); in [18] it was 95.7 µM (active). Further, in experiment [19], the AC50 was 77.9 µM (active). Also, the outcome is “inactive” in [3]; “inactive” in experiment [4]; “inactive” in experiment [9]; “inactive” with TIMP1, TIMP1 (gene 7076); “inactive” in experiment [15].
